The test deals with FXR:RXRa (NR concentration 270 nM, RXRa partner concentration 90 nM). In words: PBM binding z-score (relative to random genomic background probes); higher = stronger binding; sequences stand for … in GC…GCGATTGACAGCGTAGAATGAAGG
A digest of the protocol:
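Each nuclear receptor dimer, without ligand, was incubated for 1 h on custom Agilent 4×180K protein-binding microarrays. Binding was detected with antibodies against each partner (one per run), and scanned fluorescence was regression-normalized. The binding z-scores are referenced to random human genomic background probes.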
For CCTAGCAGGCCAGTCTGGGTCACTCAAGGCTTGA, the PBM binding z-score was 0.876.

For GCTCGGAGGACAAGGTCCGAGCTTTGTCCGTAGA, the PBM binding z-score is -0.694.

In the case of AGAATGATGTTACCAAAGATCAGGGAAACGCTTG, the PBM binding z-score was -0.399.

Regarding ACTATTAGTTGAGACGAGGGCAACCCATAGGTTG, the PBM binding z-score was 0.567.

Take CGTCCAGGGTCAAAGGTCAGTGAAGAGATGACGG: the PBM binding z-score is 7.97.

AGACAAAGTTCACTAGGTAACGTAAGATTCAGCT: the PBM binding z-score is 5.15.

The sequence GCGACTGGGGCAAAGCAGCTTACCATAAGGTTGG came in with a PBM binding z-score of -0.808.

Turning to CCTAACGGGTCAAGGTTATAGCACGGGTGGTACG, the PBM binding z-score turned out to be 4.72.

CTCGAAAGGTCTTGCTCAGGTGAGTATACCAAAC displayed a PBM binding z-score of 0.669.

CAAACTAGGTCACAGATGTCAAAGTCCGTGCGTA yielded a PBM binding z-score of 3.99.

The sequence TCGGGTAGGTTAGGGGCATTCAGAATGGCGTCGA gave a PBM binding z-score of 1.49.

Take CAAACTAGGTCAAGAGGTCAACGTCCGCTTCCCG: the PBM binding z-score stood at 6.68.

Sequence CCTATTAGTTGACTATAAGGGCAACCGAAGCTCG yielded a PBM binding z-score of 0.392.

The sequence ATCGAGAGGTCGTGAGGTGAGTATACAGAAAGGC showed a PBM binding z-score of 3.73.

As for GGAACGAGGGCAAGTTGATACCAGAGTTTGATGG, the PBM binding z-score amounted to 1.04.

The sequence ATCTCTAGGTAACCAAGTTGAGTGAATGCCGAAC displayed a PBM binding z-score of 0.189.

The sequence ATTACAGGGTCACTAGGCCAGAGTAGGTACGAAT yielded a PBM binding z-score of 6.12.

As to GCAAGCAGGCCATTTGGGTCACTCAATGACGGGC, the PBM binding z-score was found to be 0.00635.

Turning to CGTCAAAGTTTAACTAAGGTAACGTAAAGCACGC, the PBM binding z-score came to 1.47.

Take AGTAGCAGGCCAAGTTTGGGTCACTCAAACAAAG: the PBM binding z-score worked out at 0.202.

Take ATATGTAGGCTAGCTGGGGTCATTCAGACTAGGC: the PBM binding z-score was 3.46.

Regarding ATCTCTAGGTAAAAGTTCAGTGATTCCCGAGGAT, the PBM binding z-score amounted to 0.618.

The values above are taken from the supplement of paper PMC6555819.
